Laboratory results taken from PubChem BioAssay (NCATS).
Results filed as inconclusive are left out. Calls of active or inactive are those of the source. Calls come from the whole dose curve; as a rule, active = well fitted curve in the direction sought with a large enough effect; inconclusive = small, poorly fitted or top-dose-only effect, or another doubt; inactive = no such curve, though single readings can be large; an effect the other way counts as inactive or inconclusive.

Assays:
[1] = biological target: Nuclear receptor subfamily 1 group I member 3 (Homo sapiens) (UniProt Q14994); experiment: qHTS for Constitutive Androstane Receptor (CAR) Antagonist screened against the NCATS CANVASS Library (AID 1347372);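 note: cells stimulated with 50 nM CITCO agonist so inhibition reflects antagonism; series mostly up to about 46 µM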
How it was run: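 HepG2-CYP2B6-hCAR double-stable cells plated, 4hr attach; cpd pin-transferred; CITCO 50 nM final; 24hr 37C/5% CO2; CellTiter-Fluor 1hr (fluorescence), then ONE-Glo luminescence.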

[2] = biological target: Nuclear receptor subfamily 1 group I member 3 (Homo sapiens) (UniProt Q14994); experiment: qHTS for Constitutive Androstane Receptor (CAR) Agonist screened against the NCATS CANVASS Library (AID 1347373);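 note: every well also contained 1.5 µM PK11195 alongside the test compound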
How it was run: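 HepG2 cells stably expressing hCAR and a CYP2B6-2.2kb luciferase reporter were treated for 24hr at 37C with compounds (11-point qHTS) in the presence of 1.5uM PK11195. Reporter activation was read by ONE-Glo luminescence.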

[3] = qHTS for Hypoxia signaling pathway (HIF-1) agonists against the NCATS CANVASS Library (AID 1347375)
How it was run: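 HRE-bla ME-180 cells (beta-lactamase reporter under hypoxia responsive element) in 0.5% dialyzed FBS medium, 5 h at 37C, then compound 17 h, 11-point qHTS series. CCF4-AM FRET substrate 2 h RT; 460/530 nm emission read.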

[4] = 10-beta competent E. coli microbial cell viability qHTS against the NCATS CANVASS Library (AID 1347376); note: series mostly up to about 46 µM
How it was run: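 10-beta competent E. coli (0.9 OD culture diluted to 0.2 OD) exposed to compounds in an 11-point qHTS series, incubated overnight at 37C, 5% CO2. Viability read as ATP by BacTiter-Glo luminescence after 20 min at room temperature.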

[5] = DH5-alpha competent E. coli microbial cell viability qHTS against the NCATS CANVASS Library (AID 1347377)
How it was run: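 DH5-alpha E. coli suspension (0.9 OD culture diluted to 0.2 OD) exposed to compounds in an 11-point series, overnight at 37C, 5% CO2. Viability read as ATP by BacTiter-Glo luminescence after 20 min at room temperature.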

[6] = qHTS for H2AX Agonists against the NCATS CANVASS Library (AID 1347378)
How it was run: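 CHO-K1 cells were plated overnight at 37C, then exposed to compounds (concentration series, 0.76% DMSO final) for 3 hr at 37C. Lysates received Eu-cryptate anti-pH2AX (S139) and d2 anti-H2AX antibodies; after 24 hr at room temperature, TR-FRET 665/620 nm ratio was read.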

[7] = qHTS for Inflammasome Signaling Inhibitors: IL-1-beta AlphaLISA screen against the NCATS CANVASS Library (AID 1347379);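 note: human THP-1 cells primed with LPS then triggered with ATP; secreted IL-1B measured as AlphaLISA emission at 615 nm; lower signal means less IL-1B release which is the wanted effect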
How it was run: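 Human THP-1 cells were pretreated 1 hr at 37 °C with compounds (up to 57.5 uM final), then stimulated with LPS (250 ng/mL final) and ATP (1.25 mM final). Secreted IL-1B was read by AlphaLISA after 16 hr.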

[8] = Inflammasome Signaling qHTS Counterscreen: IL-1-beta AlphaLISA counterscreen against the NCATS CANVASS Library (AID 1347381);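 note: cell-free check with purified IL-1β in medium and no THP-1 cells; series mostly up to about 57 µM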
How it was run: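 To flag interference with the AlphaLISA read-out, a known amount of purified IL-1-beta (4 pg) replaced cell supernatant. Detection used anti-IL-1-beta acceptor beads, biotinylated antibody and streptavidin donor beads at room temperature.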

[9] = qHTS for Hypoxia signaling pathway (HIF-1) antagonists against the NCATS CANVASS Library (AID 1347374);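 note: HRE-bla ME-180 cells stimulated with cobalt chloride to stabilize HIF-1alpha; series mostly up to about 38 µM; nearly all actives have a fitted effect of over 60% in size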
How it was run: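 HRE-bla ME-180 cells (2,000/well, 0.5% dialyzed FBS) were pre-incubated 5 h, then given an 11-point compound series plus CoCl2 (60 uM solution as added) for 17 h at 37C. CCF4 β-lactamase read (ex 405, em 460/530 nm) after 2 h at RT.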

[10] = qHTS for Antimalaria activity screened against the NCATS CANVASS Library (AID 1347380);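 note: Plasmodium falciparum strain Dd2 asexual parasites grown in red blood cells; series mostly up to about 29 µM; nearly all actives have a fitted effect of over 40% in size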
How it was run: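 P. falciparum Dd2-infected RBCs (2.5% hematocrit final, 0.3% parasitemia) in Albumax II RPMI were exposed to compounds in an 11-point qHTS series for 72 h at 37C under 5% O2/5% CO2, then lysed with SYBR Green.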

Measured: outcome

Sequence of Nuclear receptor subfamily 1 group I member 3 (Homo sapiens) (Q14994 whole entry, looked up): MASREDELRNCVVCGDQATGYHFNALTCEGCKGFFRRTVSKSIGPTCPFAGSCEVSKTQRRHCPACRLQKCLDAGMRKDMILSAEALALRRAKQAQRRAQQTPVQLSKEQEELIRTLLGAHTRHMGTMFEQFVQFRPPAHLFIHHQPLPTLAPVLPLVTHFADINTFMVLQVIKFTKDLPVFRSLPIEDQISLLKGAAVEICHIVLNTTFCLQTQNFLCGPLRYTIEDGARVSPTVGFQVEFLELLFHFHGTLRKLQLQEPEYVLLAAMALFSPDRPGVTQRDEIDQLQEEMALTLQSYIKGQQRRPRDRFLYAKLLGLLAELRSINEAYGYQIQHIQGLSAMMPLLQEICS

C=C(C)[C@@H]1CC[C@]2(C(=O)O)CC[C@]3(C)[C@H](CC[C@@H]4[C@@]5(C)CC[C@H](O)C(C)(C)[C@@H]5CC[C@]43C)[C@@H]12
not listed: [9] | [10]
inactive: all other assays above

O=c1c(O)c(-c2ccc(O)c(O)c2)oc2cc(O)ccc12
not listed: [4] | [5]
inactive: all other assays above
